From the supplement of paper PMC6555819

Assays:
Assay in all cases: PBM binding z-score (relative to random genomic background probes); higher = stronger binding; sequences stand for … in GC…GCGATTGACAGCGTAGAATGAAGG
[1] = tested on: RARb homodimer (NR concentration 270 nM)
Outline: (§1)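 For binding z-scores, the reference was random background probes on custom Agilent 4×180K protein-binding microarrays. These arrays were incubated 1 h with ligand-free nuclear receptor dimers in PBS pH 7.4, 2% milk, 0.02% Triton X-100, 1 mM DTT, 0.2 mg/mL BSA and 0.4 mg/ml salmon testes DNA. Fluorescence was scanned after antibody detection of each partner (one per run) and regression-normalized.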

[2] = tested on: RARg:RXRa (NR concentration 270 nM, RXRa partner concentration 90 nM)
Outline: as §1

[3] = tested on: RARg homodimer (NR concentration 270 nM)
Outline: as §1

[4] = tested on: RXRa DBDmut IVT, anti-RXR (DBD mutation: RXRa K156A/R161A, NR concentration 90 nM)
Outline: as §1

[5] = tested on: RXRa homodimer (NR concentration 180 nM)
Outline: as §1

[6] = tested on: THRa:RXRa (NR concentration 90 nM, RXRa partner concentration 90 nM)
Outline: as §1

[7] = tested on: THRa homodimer (NR concentration 90 nM)
Outline: as §1

[8] = tested on: VDR homodimer (NR concentration 270 nM)
Outline: as §1

Sequence | PBM binding z-score [1] | PBM binding z-score [2] | PBM binding z-score [3] | PBM binding z-score [4] | PBM binding z-score [5] | PBM binding z-score [6] | PBM binding z-score [7] | PBM binding z-score [8]
ACAGACAGGTGATGAAGGTAACTGAGGCTATCAT | 0.244 | 0.321 | 0.603 | -0.383 | 0.305 | 1.33 | -0.0787 | -0.259
GCACATAGGTAATACAAGGTGAAAGTCCGATTGT | 0.838 | 0.572 | 0.547 | 0.115 | 0.869 | 4.19 | 1.02 | -0.0736
CCTACTGGGCCAAAGCTCATTGATTCCAATGCTC | -0.417 | -0.161 | -0.172 | -0.0907 | -0.521 | -0.58 | -0.358 | -0.874
AGAATGAGGTTATACGTAGATCACGGAAGAAAGT | 0.646 | 1.96 | 1.21 | 2 | 2.38 | 2.11 | 0.348 | 0.934
TCTTGTAAATCAAAGGTTAAGAAAGCCGAAGCCT | 1.35 | 1.39 | 0.692 | 0.749 | 2.24 | 0.996 | -0.284 | -0.116
TCTTGTTGATCAACAGGAGGTTAAGAAAGATCGA | 0.286 | 0.304 | 0.198 | 0.0758 | 0.644 | 0.723 | -0.731 | -0.304
GCAGACAGGTGAAACGAAGGTAACTCAGGGTGGC | 0.36 | 1.1 | 0.315 | -0.588 | 0.938 | 1.42 | -0.157 | -0.798
